Test results as given in PubChem BioAssay (NCATS).
Several values for one entry are separate records, joined by “and”; a condition that tells them apart may be missing. Equal entries are not always repeated. Results filed as inconclusive are left out. A number with no mark means an inactive call. Activity calls are given as the source filed them. The call rests on the fitted dose curve; in most records, active means well fitted inhibition curve with a large enough effect; inconclusive means small, poorly fitted or top-dose-only effect; inactive means flat fitted curve, though single readings scatter.

How the values were obtained:
KB-3-1 = assay: Cytotoxic Profiling of Annotated Libraries Using Quantitative High-Throughput Screening (AID 1296008); details: Five cell lines viability, CellTiter-Glo ATP luminescence, 48-72 h; max response: hits give low values
In short: (§1)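 Cytotoxicity was measured as CellTiter-Glo ATP luminescence, read after 10 min at room temperature. Compound treatment of the cells lasted 48 or 72 hr at 37 degrees Celsius in a qHTS format.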

NIH3T3 [1] = assay: as above; details: Five cell lines viability, CellTiter-Glo ATP luminescence, 48-72 h; max response: hits give low values
In short: as §1

MCC-13 = assay: qHTS assay to identify novel small-molecules to repurpose for Merkel cell carcinoma treatment (AID 1296009); details: MCC and control cell lines, CellTiter-Glo viability, 72 h; series mostly up to 46 µM
In short: (§2)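 After compound transfer in DMSO, plates were kept 72 hr at 37 degree celsius. Luminescent ATP signal from CellTiter-Glo served as viability measure, normalized against DMSO and no-cell controls.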

MCC-26 = assay: as above; details: MCC and control cell lines, CellTiter-Glo viability, 72 h; series mostly up to 46 µM
In short: as §2

MKL-1 = assay: as above; details: MCC and control cell lines, CellTiter-Glo viability, 72 h; series mostly up to 46 µM
In short: as §2

MKL-2 = assay: as above; details: MCC and control cell lines, CellTiter-Glo viability, 72 h; series mostly up to 46 µM
In short: as §2

UISO = assay: as above; details: MCC and control cell lines, CellTiter-Glo viability, 72 h; series mostly up to 46 µM
In short: as §2

NIH3T3 [2] = assay: as above; details: MCC and control cell lines, CellTiter-Glo viability, 72 h; at 44.8 µM (top of the series) unless noted
In short: as §2
Further: nearly all actives have a fitted effect of over 60% in size.
On the % scale 0 is the no-effect control and ±100 the full control effect; potency means the concentration at half of the fitted maximal effect.

COc1ccc(Nc2nccc(NCCO)n2)cc1 was tested, and the max response (KB-3-1) was -27.2%, the max response (NIH3T3 [1]) was 1.01% and the Potency (MCC-13) was “inactive”. The Potency (MCC-26) was “inactive”, the Potency (MKL-1) was “inactive” and the Potency (MKL-2) was “inactive”. The Potency (UISO) was “inactive”.
With C[C@@H]1[C@H](C)CC[C@]2(C(=O)O)CC[C@]3(C)C(=CC[C@@H]4[C@@]5(C)C[C@@H](O)[C@H](O)[C@@](C)(CO)[C@H]5CC[C@]43C)[C@@H]12 the outcome (KB-3-1) was “inactive”, the outcome (NIH3T3 [1]) was “inactive” and the Potency (MCC-13) was “inactive”. The Potency (MCC-26) was “inactive”, the Potency (MKL-1) was “inactive” and the Potency (MKL-2) was “inactive”. The outcome (NIH3T3 [2]) was “inactive” and the Potency (UISO) was “inactive”.
In the case of CCn1c(=O)c2c(nc(C=Cc3ccc(OC)c(OC)c3)n2C)n(CC)c1=O, the max response (KB-3-1) is reported as 9.4%, the outcome (NIH3T3 [1]) is reported as “inactive” and the Potency (MCC-13) is reported as “inactive”. The Potency (MCC-26) was “inactive”, the Potency (MKL-1) was “inactive” and the outcome (NIH3T3 [2]) was “inactive”. The Potency (UISO) was “inactive”.
Cn1cc(CNCC2CCN(c3ncc(C(=O)NO)cn3)CC2)c2ccccc21 was tested, and the Potency (KB-3-1) was 132 nM (active), the Potency (NIH3T3 [1]) was 526 nM (active) and the Potency (MCC-13) was 833 nM (active). For the same molecule, the Potency (MCC-26) was 590 nM (active), the Potency (MKL-2) was 33.2 nM (active) and the Potency (UISO) was 264 nM (active).
O=C1c2cccc(O)c2C(=O)c2c(O)cc(CO)cc21 was tested, and the max response (KB-3-1) was -6.13%, the max response (NIH3T3 [1]) was -5.61% and the Potency (MCC-13) was “inactive”. The Potency (MKL-1) was “inactive”, the Potency (MKL-2) was “inactive” and the Potency (UISO) was “inactive”.
With CS(=O)(=O)N1CCc2c(-c3cnc(N)nc3)nc(N3CCOCC3)nc21 the Potency (KB-3-1) was 4610 nM (active), the Potency (NIH3T3 [1]) was 743 nM (active) and 1.84 µM (active) and the Potency (MCC-13) was “inactive”. The Potency (MKL-1) was “inactive” and the Potency (MKL-2) was “inactive”.
With N#CC(=C(O)c1ccc(Cl)cc1Cl)c1nc2cc(Cl)ccc2c(=O)[nH]1 the max response (KB-3-1) was 3.32%, the max response (NIH3T3 [1]) was 1.52% and the Potency (MCC-13) was “inactive”. The Potency (MKL-1) was “inactive”, the Potency (MKL-2) was “inactive” and the Potency (UISO) was “inactive”.
In the case of CC(C=CC(=O)NO)=C[C@@H](C)C(=O)c1ccc(N(C)C)cc1, the Potency (KB-3-1) is reported as 1180 nM (active), the Potency (NIH3T3 [1]) is reported as 1480 nM (active) and the Potency (MCC-13) is reported as 8330 nM (active). The Potency (MKL-1) was 1660 nM (active), the Potency (MKL-2) was 166 nM (active) and the Potency (UISO) was 3320 nM (active).
CCS(=O)(=O)Nc1ccc2[nH]c(O)c(C(=Nc3ccc(CN4CCCCC4)cc3)c3ccccc3)c2c1 was tested, and the Potency (KB-3-1) was 9350 nM (active), the Potency (NIH3T3 [1]) was 264 nM (active) and the Potency (MCC-13) was 5260 nM (active). For the same molecule, the Potency (MKL-2) was “inactive” and the Potency (UISO) was 20900 nM (active).
In the case of C=CCNC1=C2C[C@@H](C)C[C@H](OC)[C@@H](O)[C@@H](C)C=C(C)[C@H](OC(N)=O)[C@@H](OC)C=CC=C(C)C(=O)NC(=CC1=O)C2=O, the Potency (KB-3-1) is reported as 105 nM (active), the Potency (NIH3T3 [1]) is reported as 526 nM (active) and the Potency (MCC-13) is reported as 3720 nM (active). For the same molecule, the Potency (UISO) was 1480 nM (active).
CN(C)c1ccc(C(=O)NCCCCCCC(=O)NO)cc1 was tested, and the Potency (KB-3-1) was 2350 nM (active), the Potency (NIH3T3 [1]) was 3720 nM (active) and the Potency (MCC-13) was 4180 nM (active). For the same molecule, the Potency (MKL-1) was 1660 nM (active) and the Potency (MKL-2) was 743 nM (active).
CC(=O)O[C@H]1C[C@@H]2CC[C@H]3[C@H]4C[C@H]([N+]5(C)CCCCC5)[C@@H](OC(C)=O)[C@@]4(C)CC[C@@H]3[C@@]2(C)C[C@H]1N1CCCCC1 was tested, and the max response (KB-3-1) was 2.79%, the max response (NIH3T3 [1]) was 4.95% and the Potency (MCC-13) was “inactive”. For the same molecule, the Potency (MKL-1) was “inactive”, the Potency (MKL-2) was “inactive” and the Potency (UISO) was “inactive”.
With Cn1cnc(=N)c2[nH]cnc21 the Potency (KB-3-1) was 10500 nM (active), the Potency (NIH3T3 [1]) was 9350 nM (active) and the Potency (MCC-13) was 14800 nM (active). For the same molecule, the Potency (MKL-1) was 7430 nM (active), the Potency (MKL-2) was 209 nM (active) and the Potency (UISO) was 5260 nM (active).
For Nc1ccn(C2CO[C@H](CO)O2)c(=O)n1 (stereo not given in full), the max response (KB-3-1) was 6.69%, the max response (NIH3T3 [1]) was -8.89% and the Potency (MCC-13) was “inactive”. For the same molecule, the Potency (MCC-26) was “inactive”, the Potency (MKL-1) was “inactive” and the Potency (MKL-2) was “inactive”. The Potency (UISO) was “inactive”.
In the case of Cn1cc(-c2cnn3c(N)c(Br)c([C@H]4CCCNC4)nc23)cn1, the Potency (KB-3-1) is reported as 10500 nM (active), the Potency (NIH3T3 [1]) is reported as 662 nM (active) and the Potency (MCC-13) is reported as “inactive”. The Potency (MCC-26) was “inactive” and the Potency (MKL-2) was 1320 nM (active).
For COC[C@H](NC(=O)c1cnc(C)s1)C(=O)N[C@@H](COC)C(=O)N[C@@H](Cc1ccccc1)C(=O)[C@@]1(C)CO1, the Potency (KB-3-1) was 469 nM (active), the Potency (NIH3T3 [1]) was 833 nM (active) and the Potency (MCC-13) was 526 nM (active). For the same molecule, the Potency (MKL-1) was 418 nM (active) and the Potency (UISO) was 235 nM (active).
In the case of Cc1nc(NC(=O)N2CCC[C@@H]2C(N)=O)sc1-c1ccnc(C(C)(C)C(F)(F)F)c1, the Potency (KB-3-1) is reported as 8330 nM (active), the Potency (NIH3T3 [1]) is reported as 16600 nM (active) and the Potency (MCC-13) is reported as “inactive”. For the same molecule, the Potency (MKL-1) was “inactive”.
In the case of COc1cccc2c1C(=O)c1c(O)c3c(c(O)c1C2=O)C[C@@](O)(C(=O)CO)C[C@@H]3O[C@H]1C[C@H](N)[C@H](OC2CCCCO2)[C@H](C)O1 (stereo not given in full), the Potency (KB-3-1) is reported as 833 nM (active), the Potency (NIH3T3 [1]) is reported as 590 nM (active) and the Potency (MCC-13) is reported as 5260 nM (active). For the same molecule, the Potency (MCC-26) was 3720 nM (active), the Potency (MKL-1) was 2640 nM (active) and the Potency (UISO) was 1660 nM (active).
With CN(C)CC[C@H](c1ccc(Cl)cc1)c1ccccn1 the max response (KB-3-1) was -7.57%, the max response (NIH3T3 [1]) was -0.393% and the Potency (MCC-13) was “inactive”. For the same molecule, the Potency (MKL-1) was “inactive”, the Potency (MKL-2) was “inactive” and the Potency (UISO) was “inactive”.
With C=CCNc1c(O)cc2c(O)c1C[C@@H](C)C[C@H](OC)[C@@H](O)[C@@H](C)C=C(C)[C@H](OC(N)=O)[C@@H](OC)C=CC=C(C)C(=O)N2 the Potency (KB-3-1) was 93.5 nM (active), the Potency (NIH3T3 [1]) was 590 nM (active) and the Potency (MCC-13) was 5900 nM (active). For the same molecule, the Potency (MKL-1) was 11800 nM (active) and the Potency (UISO) was 2350 nM (active).
